In PubChem BioAssay (NCI):
The panel holds about 79,000 compounds, 15% with a hit somewhere; the sample as a whole holds those more often. Active and inactive are the calls of the source. No stated cut-off is given here; in the data, active means growth inhibition above about 70%; inactive means the rest.

Legend:
[1] = NCI Yeast Anticancer Drug Screen. Data for the rad52 strain (AID 147);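 further: 0% = growth of vehicle-treated control cultures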; settings: S. cerevisiae rad52 mutant growth inhibition, hits give high values
In short: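 Read-out: growth inhibition versus vehicle-treated controls. Cells were a DNA repair-deficient yeast strain treated with compounds.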

[2] = NCI Yeast Anticancer Drug Screen. Data for the wt1 strain (AID 149);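 further: 0% = growth of vehicle-treated wt1 cultures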; settings: S. cerevisiae wt1 strain (SPY 50644) growth inhibition, hits give high values
In short: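 Compounds are added to wt1 yeast cultures. Growth is then measured. Inhibition is expressed relative to vehicle-treated controls.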

[3] = NCI Yeast Anticancer Drug Screen. Data for the rad50EPP+ strain (AID 151);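 further: 0% = growth of vehicle-treated control cultures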; settings: S. cerevisiae rad50 mutant strain, hits give high values
In short: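 Growth inhibition read against vehicle controls in rad50EPP+ yeast, a strain altered in DNA damage repair, after compound exposure.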

[4] = NCI Yeast Anticancer Drug Screen. Data for the mgt1 strain (AID 153); settings: S. cerevisiae mgt1 mutant growth inhibition, hits give high values
In short: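 mgt1 yeast grown with test compound; read-out is growth inhibition versus vehicle-treated cultures.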

[5] = NCI Yeast Anticancer Drug Screen. Data for the rad50 strain (AID 155);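 further: 0% = growth of vehicle-only cultures of the same strain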; settings: S. cerevisiae rad50 strain growth inhibition, hits give high values
In short: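 Inhibition values express reduced yeast growth in compound-treated cultures relative to vehicle-treated controls.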

[6] = NCI Yeast Anticancer Drug Screen. Data for the mec2-1 strain (AID 157); settings: S. cerevisiae mec2-1 strain, hits give high values
In short: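 Yeast mec2-1 mutant treated with compound. Readout: growth inhibition vs vehicle controls.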

[7] = NCI Yeast Anticancer Drug Screen. Data for the rad14 strain (AID 159);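 further: 0% = growth of vehicle-treated control cultures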; settings: S. cerevisiae rad14 strain growth inhibition, hits give high values
In short: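 A mutant yeast strain defective in DNA damage repair is treated with compound; inhibition of its growth is scored against untreated, vehicle-exposed cultures.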

[8] = NCI Yeast Anticancer Drug Screen. Data for the sgs1 mgt1 strain (AID 161);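 further: 0% = growth of cultures given vehicle only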; settings: S. cerevisiae sgs1 mgt1 strain, hits give high values
In short: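 Read-out: growth inhibition vs vehicle controls. Cells: mutant yeast strain deficient in DNA damage repair.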

[9] = NCI Yeast Anticancer Drug Screen. Data for the CLN2oe strain (AID 163);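 further: 0% = growth of vehicle-only control cultures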; settings: S. cerevisiae CLN2oe strain, hits give high values
In short: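 Read-out: yeast growth inhibition, expressed relative to vehicle-only controls. The strain bears an engineered cell-cycle alteration.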

[10] = NCI Yeast Anticancer Drug Screen. Data for the cln2 rad14 strain (AID 165);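 further: 0% = growth equal to vehicle treated cultures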; settings: S. cerevisiae cln2 rad14 strain, hits give high values
In short: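 cln2 rad14 yeast strain; compound exposure; growth inhibition read vs vehicle controls.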

[11] = NCI Yeast Anticancer Drug Screen. Data for the bub3 strain (AID 167); settings: S. cerevisiae bub3 mutant strain, hits give high values
In short: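 Steps: expose the mutant yeast strain to compound; grow alongside vehicle-treated cultures; measure growth; express inhibition against the vehicle cultures.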

[12] = NCI Yeast Anticancer Drug Screen. Data for the mlh1 strain (AID 171);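 further: 0% = growth of vehicle-treated control cultures of the same strain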; settings: S. cerevisiae mlh1 strain growth inhibition, hits give high values
In short: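 Read-out: growth inhibition versus vehicle controls. Strain: engineered yeast with a defined DNA repair or cell cycle defect, compound-treated.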

[13] = NCI Yeast Anticancer Drug Screen. Data for the sgs1 strain (AID 173);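 further: 0% = growth of vehicle-only control cultures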; settings: S. cerevisiae sgs1 mutant, hits give high values
In short: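 Read-out: yeast growth inhibition relative to vehicle controls, following compound exposure of a strain with a defined DNA repair/cell cycle alteration.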

[14] = NCI Yeast Anticancer Drug Screen. Data for the mlh1 rad18 strain (AID 175); settings: S. cerevisiae mlh1 rad18 strain growth inhibition, hits give high values
In short: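 Yeast w/ defined DNA-repair lesions; compound exposure; growth vs vehicle controls → % inhibition.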

[15] = NCI Yeast Anticancer Drug Screen. Data for the rad18 strain (AID 177); settings: S. cerevisiae rad18 mutant growth inhibition, hits give high values
In short: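 Readout: growth inhibition vs vehicle controls. Cells: genetically altered yeast strain, DNA repair defect.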

[16] = NCI Yeast Anticancer Drug Screen. Data for the wt2 strain (AID 169);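 further: 0% = growth of vehicle-treated yeast cultures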; settings: S. cerevisiae wt2 strain growth inhibition, hits give high values
In short: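 Read-out: growth inhibition versus vehicle-treated control cultures after compound exposure of the yeast strain.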

[17] = at 5.0 µM (retest, dose inferred, filed as 0.5)
[18] = at 50.0 µM (retest, dose inferred, filed as 5.0)

Measured: growth inhibition

CCCCOP(=O)(CCCP(=O)(OCCCC)OCCCC)OCCCC
active: [1]; at 100.0 µM 97% | [2]; at 100.0 µM 94% | [5]; at 100.0 µM 97% | [6]; at 100.0 µM 95% | [7]; at 100.0 µM 90% | [9]; at 100.0 µM 81% | [11]; at 100.0 µM 79% | [12]; at 100.0 µM 91% | [13]; at 100.0 µM 93% | [15]; at 100.0 µM 95%
inactive: [1]; at 1.2 µM 0% | [1]; at 3.7 µM 0% | [1]; at 11.0 µM 3% | [1]; at 33.0 µM 4% | [2]; at 1.2 µM -3% | [2]; at 3.7 µM 0% | [2]; at 11.0 µM 0% | [2]; at 33.0 µM 5% | [3]; at 1.2 µM -4% | [3]; at 3.7 µM -4% | [3]; at 11.0 µM -3% | [3]; at 33.0 µM -3% | [3]; at 100.0 µM -2% | [4]; at 1.2 µM -3% | [4]; at 3.7 µM -3% | [4]; at 11.0 µM -1% | [4]; at 33.0 µM 10% | [4]; at 100.0 µM 42% | [5]; at 1.2 µM -1% | [5]; at 3.7 µM 1% | [5]; [17] 7% | [5]; at 11.0 µM 1% | [5]; at 33.0 µM 7% | [5]; [18] 66% | [5]; at 50.0 µM 2.05% | [6]; at 1.2 µM -6% | [6]; at 3.7 µM -3% | [6]; [17] -7% | [6]; at 11.0 µM 2% | [6]; at 33.0 µM 7% | [6]; [18] 48% | [6]; at 50.0 µM 49.5% | [7]; at 1.2 µM 0% | [7]; at 3.7 µM 3% | [7]; at 11.0 µM 9% | [7]; at 33.0 µM 20% | [8]; [17] 12% | [8]; [18] 50% | [8]; at 50.0 µM -2.15% | [9]; at 1.2 µM 1% | [9]; at 3.7 µM -3% | [9]; at 11.0 µM 7% | [9]; at 33.0 µM 29% | [10]; [17] 7% | [10]; [18] 38% | [10]; at 50.0 µM 1.1% | [11]; at 1.2 µM -5% | [11]; at 3.7 µM -3% | [11]; [17] 0% | [11]; at 11.0 µM -2% | [11]; at 33.0 µM 1% | [11]; [18] 4% | [11]; at 50.0 µM 19.2% | [12]; at 1.2 µM -5% | [12]; at 3.7 µM -2% | [12]; at 11.0 µM 1% | [12]; at 33.0 µM 8% | [13]; at 1.2 µM -3% | [13]; at 3.7 µM -1% | [13]; at 11.0 µM 0% | [13]; at 33.0 µM 5% | [14]; [17] -2% | [14]; [18] 17% | [14]; at 50.0 µM 42.2% | [15]; at 1.2 µM -7% | [15]; at 3.7 µM 0% | [15]; at 11.0 µM 5% | [15]; at 33.0 µM 8%

Cc1cc(NCCCCCCCCNc2cc(C)nc3cc(N)ccc23)c2ccc(N)cc2n1
inactive: [1]; at 1.2 µM -41% | [1]; at 3.7 µM -45% | [2]; at 1.2 µM -65% | [2]; at 3.7 µM -41% | [3]; at 1.2 µM -47% | [3]; at 3.7 µM -30% | [3]; at 11.0 µM 50% | [4]; at 1.2 µM -72% | [4]; at 3.7 µM -79% | [5]; at 1.2 µM -39% | [5]; at 3.7 µM -32% | [5]; [17] 15% | [6]; at 1.2 µM -70% | [6]; at 3.7 µM -55% | [6]; [17] 12% | [7]; at 1.2 µM -40% | [7]; at 3.7 µM -35% | [8]; [17] 8% | [9]; at 1.2 µM -18% | [9]; at 3.7 µM -20% | [9]; at 11.0 µM 39% | [10]; [17] 18% | [11]; at 1.2 µM -64% | [11]; at 3.7 µM -45% | [11]; [17] 39% | [16]; at 1.2 µM -39% | [16]; at 3.7 µM -36% | [16]; at 11.0 µM 55% | [13]; at 1.2 µM -64% | [13]; at 3.7 µM -72% | [13]; at 11.0 µM 65% | [14]; [17] 7% | [15]; at 1.2 µM -45% | [15]; at 3.7 µM -65% | [15]; at 11.0 µM 66%
active: [1]; at 11.0 µM 75% | [1]; at 33.0 µM 98% | [1]; at 100.0 µM 95% | [2]; at 11.0 µM 92% | [2]; at 33.0 µM 98% | [2]; at 100.0 µM 96% | [3]; at 33.0 µM 95% | [3]; at 100.0 µM 95% | [4]; at 11.0 µM 80% | [4]; at 33.0 µM 98% | [4]; at 100.0 µM 95% | [5]; at 11.0 µM 92% | [5]; at 33.0 µM 97% | [5]; [18] 98% | [5]; at 50.0 µM 90.2% | [5]; at 100.0 µM 96% | [6]; at 11.0 µM 91% | [6]; at 33.0 µM 98% | [6]; [18] 98% | [6]; at 50.0 µM 91.4% | [6]; at 100.0 µM 96% | [7]; at 11.0 µM 87% | [7]; at 33.0 µM 97% | [7]; at 100.0 µM 96% | [8]; [18] 99% | [8]; at 50.0 µM 92.1% | [9]; at 33.0 µM 97% | [9]; at 100.0 µM 94% | [10]; [18] 98% | [10]; at 50.0 µM 88% | [11]; at 11.0 µM 90% | [11]; at 33.0 µM 97% | [11]; [18] 99% | [11]; at 50.0 µM 91.5% | [11]; at 100.0 µM 93% | [16]; at 33.0 µM 97% | [16]; at 100.0 µM 95% | [13]; at 33.0 µM 95% | [13]; at 100.0 µM 94% | [14]; [18] 98% | [14]; at 50.0 µM 89.2% | [15]; at 33.0 µM 97% | [15]; at 100.0 µM 93%
